# Read-outs that look alike come from different tables or passages of the source.
# Key:
# Set-up in all cases: species or system human, MV4-11 + K-562 + COLO205 + SK-N-BE2 + OVCAR-8
# [1] = system: CDKL5; conditions: read-out: apparent Kd, compound concentrations: 100 nM and 1000 nM (sheet 'Samples'), n = 1
# [2] = system: CLK1; conditions: read-out: apparent Kd, compound concentrations: 100 nM and 1000 nM (sheet 'Samples'), n = 1
# [3] = system: CLK4; conditions: read-out: apparent Kd, compound concentrations: 100 nM and 1000 nM (sheet 'Samples'), n = 1
# [4] = system: CSNK1A1; conditions: read-out: apparent Kd, n = 1
# [5] = system: CSNK1D; conditions: read-out: apparent Kd, n = 1
# [6] = system: CSNK1E; conditions: read-out: apparent Kd, n = 1
# [7] = system: DYRK1A; conditions: read-out: apparent Kd, compound concentrations: 100 nM and 1000 nM (sheet 'Samples'), n = 1
# [8] = system: MAPK8; conditions: read-out: apparent Kd; compound concentrations: 100 nM and 1000 nM (sheet 'Samples'), CATDS: 6.0987882625533299E-2; n = 1
# [9] = system: MELK; conditions: read-out: apparent Kd; compound concentrations: 100 nM and 1000 nM (sheet 'Samples'), CATDS: 6.0030175657403803E-2; n = 1
# [10] = system: NQO2; conditions: read-out: apparent Kd; compound concentrations: 100 nM and 1000 nM (sheet 'Samples'), CATDS: 6.6170323393418801E-2; n = 1
# [11] = system: RIOK2; conditions: read-out: apparent Kd; compound concentrations: 100 nM and 1000 nM (sheet 'Samples'), CATDS: 9.8324164530309899E-2; n = 1
# [12] = system: TGFBR2; conditions: read-out: apparent Kd, compound concentrations: 100 nM and 1000 nM (sheet 'Samples'), n = 1
# [13] = system: CDK7; conditions: read-out: apparent Kd; compound concentrations: 100 nM and 1000 nM (sheet 'Samples'), CATDS: 5.1614283275692202E-2; n = 1
# [14] = system: CDK9; conditions: read-out: apparent Kd; compound concentrations: 100 nM and 1000 nM (sheet 'Samples'), CATDS: 7.5250343499568897E-2; n = 1
# [15] = system: ERCC2; conditions: read-out: apparent Kd; compound concentrations: 100 nM and 1000 nM (sheet 'Samples'), CATDS: 5.1102609842245399E-2; n = 1
# [16] = system: FLT3; conditions: read-out: apparent Kd; compound concentrations: 100 nM and 1000 nM (sheet 'Samples'), CATDS: 7.2287914746840001E-2; n = 1
# [17] = system: GSK3A; conditions: read-out: apparent Kd; compound concentrations: 100 nM and 1000 nM (sheet 'Samples'), CATDS: 6.4716553061548596E-2; n = 1
# [18] = system: GSK3B; conditions: read-out: apparent Kd; compound concentrations: 100 nM and 1000 nM (sheet 'Samples'), CATDS: 9.1324175022244006E-2; n = 1
# [19] = system: ICK; conditions: read-out: apparent Kd; compound concentrations: 100 nM and 1000 nM (sheet 'Samples'), CATDS: 7.1869443211344197E-2; n = 1
# [20] = system: PIP4K2C; conditions: read-out: apparent Kd, n = 1
# [21] = system: CIT; conditions: read-out: apparent Kd; compound concentrations:100 nM and 1000 nM (sheet 'Samples'); n = 1
# [22] = system: COX5A; conditions: read-out: apparent Kd; compound concentrations:100 nM and 1000 nM (sheet 'Samples'); n = 1
# [23] = system: DDR2; conditions: read-out: apparent Kd; compound concentrations:100 nM and 1000 nM (sheet 'Samples'); n = 1
# [24] = system: GAK; conditions: read-out: apparent Kd; compound concentrations:100 nM and 1000 nM (sheet 'Samples'); n = 1
# [25] = system: MAP2K2; conditions: read-out: apparent Kd; compound concentrations:100 nM and 1000 nM (sheet 'Samples'); n = 1
# [26] = system: MAPK10; conditions: read-out: apparent Kd; compound concentrations:100 nM and 1000 nM (sheet 'Samples'); n = 1
# [27] = system: MAPK11; conditions: read-out: apparent Kd; compound concentrations:100 nM and 1000 nM (sheet 'Samples'); n = 1
# [28] = system: MAPK14; conditions: read-out: apparent Kd; compound concentrations:100 nM and 1000 nM (sheet 'Samples'); n = 1
# [29] = system: MAPK9; conditions: read-out: apparent Kd; compound concentrations:100 nM and 1000 nM (sheet 'Samples'); n = 1
# [30] = system: MAPKAPK2; conditions: read-out: apparent Kd; compound concentrations:100 nM and 1000 nM (sheet 'Samples'); n = 1
# [31] = system: NLK; conditions: read-out: apparent Kd; compound concentrations:100 nM and 1000 nM (sheet 'Samples'); n = 1
# [32] = system: NNT; conditions: read-out: apparent Kd; compound concentrations:100 nM and 1000 nM (sheet 'Samples'); n = 1
# [33] = system: PKN3; conditions: read-out: apparent Kd; compound concentrations:100 nM and 1000 nM (sheet 'Samples'); n = 1
# [34] = system: PRKD2; conditions: read-out: apparent Kd; compound concentrations:100 nM and 1000 nM (sheet 'Samples'); n = 1
# [35] = system: PSMC3; conditions: read-out: apparent Kd; compound concentrations:100 nM and 1000 nM (sheet 'Samples'); n = 1
# [36] = system: RIPK2; conditions: read-out: apparent Kd; compound concentrations:100 nM and 1000 nM (sheet 'Samples'); n = 1
# [37] = system: TGFBR1; conditions: read-out: apparent Kd; compound concentrations:100 nM and 1000 nM (sheet 'Samples'); n = 1
# [38] = compound concentrations:100 nM and 1000 nM (sheet 'Samples')
smiles,measurement,setting,value
FC(F)(F)CNc1nccc(-c2cnn3ncccc23)n1 [GW683003X],potency estimated from few doses,[1]; CATDS: 6.7048972560418404E-2,1220 nM
same,potency estimated from few doses,[2]; CATDS: 9.1245201473329901E-2,572 nM
same,potency estimated from few doses,[3]; CATDS: 8.9493688970087706E-2,596 nM
same,potency estimated from few doses,"[4]; compound concentrations: 100 nM and 1000 nM (sheet 'Samples'), CATDS: 7.1676757807884198E-2",1010 nM
same,potency estimated from few doses,"[5]; compound concentrations: 100 nM and 1000 nM (sheet 'Samples'), CATDS: 0.23797441251711701",117 nM
same,potency estimated from few doses,"[6]; compound concentrations: 100 nM and 1000 nM (sheet 'Samples'), CATDS: 0.17923780337449699",176 nM
same,potency estimated from few doses,[7]; CATDS: 7.8911513629173299E-2,792 nM
same,potency estimated from few doses,[8],1650 nM
same,potency estimated from few doses,[9],1740 nM
same,potency estimated from few doses,[10],1270 nM
same,potency estimated from few doses,[11],491 nM
same,potency estimated from few doses,[12]; CATDS: 8.1907636331175093E-2,726 nM
FC(F)(F)c1cc(Br)cc(Nc2nccc(-c3cnn4ncccc34)n2)c1 [GW810578X],potency estimated from few doses,[13],1740 nM
same,potency estimated from few doses,[14],461 nM
same,potency estimated from few doses,[1]; CATDS: 0.13413982703885399,127 nM
same,potency estimated from few doses,[2]; CATDS: 0.18636177679303401,72.6 nM
same,potency estimated from few doses,[3]; CATDS: 0.17259551294748199,82 nM
same,potency estimated from few doses,[7]; CATDS: 5.4131433130879598E-2,1410 nM
same,potency estimated from few doses,[15],1830 nM
same,potency estimated from few doses,[16],516 nM
same,potency estimated from few doses,[17],724 nM
same,potency estimated from few doses,[18],282 nM
same,potency estimated from few doses,[19],525 nM
same,potency estimated from few doses,"[20]; compound concentrations: 100 nM and 1000 nM (sheet 'Samples'), CATDS: 4.9119421247087701E-2",2250 nM
same,potency estimated from few doses,[12]; CATDS: 0.19336486168442599,68.5 nM
CN1CCC(n2cnc(-c3ccc(F)cc3)c2-c2ccnc(N)n2)CC1 [SB-220455],potency estimated from few doses,[21],230 nM
same,potency estimated from few doses,[22],656 nM
same,potency estimated from few doses,[4]; [38],24.7 nM
same,potency estimated from few doses,[5]; [38],2.26 nM
same,potency estimated from few doses,[6]; [38],5.87 nM
same,potency estimated from few doses,[23],578 nM
same,potency estimated from few doses,[24],1350 nM
same,potency estimated from few doses,[25],185 nM
same,potency estimated from few doses,[26],784 nM
same,potency estimated from few doses,[27],1130 nM
same,potency estimated from few doses,[28],22 nM
same,potency estimated from few doses,[29],450 nM
same,potency estimated from few doses,[30],3.88 nM
same,potency estimated from few doses,[31],81.5 nM
same,potency estimated from few doses,[32],1290 nM
same,potency estimated from few doses,[20]; [38],2310 nM
same,potency estimated from few doses,[33],1520 nM
same,potency estimated from few doses,[34],1580 nM
same,potency estimated from few doses,[35],1920 nM
same,potency estimated from few doses,[36],246 nM
same,potency estimated from few doses,[37],2020 nM
